# Measurements as given in ChEMBL document CHEMBL3988442, “University of Dundee, Small-Polar-MMV Screening Library” (2021).
# Among all 48,000 compounds or so, about 13,000 (27%) showed an effect of 50% or more. This is one part of the list.
# Test system: Wolbachia pipientis
# Experiment: Anti-Wolbachia Cell-Based Screen
# Format: functional
# Design: scale not given: in the data most compounds retested in dose-response had high values
# Settings: 5 µM
row,Compound,Percent Effect
1,COc1ccc(C)cc1S(=O)(=O)NCC(c1cccn1C)N(C)C (stereo not drawn),4.095%
2,O=C(NCc1c(F)cccc1Cl)c1cc(CN2CCCC(O)C2)on1 (stereo not drawn),-0.1537%
3,O=C(Nc1cccnc1)[C@H]1CO[C@H]2CCN(c3ncc(F)cn3)C[C@H]2C1.O=C(O)C(F)(F)F.O=C(O)C(F)(F)F,-5.908%
4,COCCN1CCCc2sc(C(=O)NCC3CCCO3)nc21 (stereo not drawn),104.4%
5,COc1ccc(CNC(=O)C(NC(=O)Cc2ccccc2)C(C)C)cn1 (stereo not drawn),88.86%
6,COC(=O)c1ccc(S(=O)(=O)N2CCCn3ncnc32)s1,103.1%
7,CC(NCCn1cccn1)c1cc(F)ccc1F (stereo not drawn),17.19%
8,CN(C1CCN(c2ccccn2)CC1)S(=O)(=O)N1CCOCC1,4.035%
9,CCN(C)c1ncnc2c1CCN(C(=O)NCc1cccnc1)CC2.O=C(O)C(F)(F)F,18.48%
10,CCN(CC1CC1)C(=O)NCc1nnc2n1CCC2,96.27%
11,O=C(c1ccsc1)N1CCc2c(nc(-c3ccncc3)[nH]c2=O)C1,-0.2016%
12,Cc1cc(NC(=O)CCN2CCCC2Cn2cccn2)no1 (stereo not drawn),85.34%
13,CCn1cc(CN2CCCn3nc(CCC(=O)NCCO)cc3C2)cn1,-3.785%
14,Nc1ncc(-c2cccc(NC(=O)[C@@H]3CCCCN3)c2)cn1,116.6%
15,COCC(=O)N1CC[C@H]2OCC[C@@]2(c2nc(C)no2)C1,6.759%
16,CN(C)c1cc(CNC(=O)Nc2nnc(C3CC3)s2)ccn1,137.2%
17,CCCn1nc(C)c(CNC(=O)C2COc3c(cccc3OC)C2)c1C (stereo not drawn),-7.419%
18,O=C(CC1CCCCC1)N1C[C@H]2CC[C@@H]1CN(Cc1cccnc1)C2,-16.08%
19,O=C(O)C(F)(F)F.O=C(c1ccncc1)N1CCC2(CC1)C(=O)Nc1ccccc12,-18.03%
20,O=C(N1CCOCC1CO)C1(c2cccs2)CCCC1 (stereo not drawn),1.205%
21,C=C(C)CNC(=O)C1CCCN(C2CCN(C(C)C)CC2)C1 (stereo not drawn),-1.601%
22,CCc1ccc(C(=O)N2CCN(CCS(C)(=O)=O)CC2)o1,-5.31%
23,CN(C)c1cccc(CNC(=O)Nc2cc(C#N)ccc2Cl)n1,19.69%

row,Compound,Percent Effect
1,CCCn1nc(C)c2c1NC(=O)CC2c1ccc(CN2CCCC2)s1 (stereo not drawn),1.67%
2,c1ccc2c(Cc3nnc([C@H]4CCN(C5CCC5)C4)o3)c[nH]c2c1,-3.783%
3,CCCn1nc2c(cc1=O)CN(Cc1cc(C)no1)CC2,7.336%
4,CN(CC1CCOC1)S(=O)(=O)c1cccc(C(=O)N2CCCCCC2)c1 (stereo not drawn),127.8%
5,CC1CCCN(CCNC(=O)c2ccn(-c3ccc(F)cc3)n2)C1 (stereo not drawn),89.11%
6,Cc1nnc([C@@]23CCO[C@@H]2CCN(Cc2cccc4ccccc24)C3)o1,98.73%
7,CCn1nnc2c1C(COCC(=O)N(C)C)CN(Cc1ccoc1)C2 (stereo not drawn),95.43%
8,CCCc1cc(N2CCCC2Cn2nc(C)nc2C)n2ncnc2n1 (stereo not drawn),-15.77%
9,O=S(=O)(Nc1cnn(C2CCOCC2)c1)c1ccc2c(c1)CCO2,-1.173%
10,CN1CCN(C(CNC(=O)c2ccc(Cl)cc2F)c2cccs2)CC1 (stereo not drawn),-14.94%
11,Cc1cc(CNc2ccc(C(=O)N3CCCC(C)C3)cc2C)no1 (stereo not drawn),0.152%
12,N#Cc1cnc(NCc2ccc(C(=O)NC3CC3)cc2)c(Cl)c1,-6.229%
13,CN(Cc1nnc(-c2ccco2)o1)Cc1nc2c(s1)CCCC2,-12.52%
14,CSCC(=O)Nc1ncc(I)cc1C,-3.012%
15,Clc1cnccc1N1CCCOCC1,1.077%
16,CCc1cc(N2CCN(c3cnccn3)CC2)n2nc(C)c(C)c2n1,6.49%
17,Cc1nsc(NC(=O)N2CCCCC2CCO)n1 (stereo not drawn),17.59%
18,O=S(=O)(CCCN1CCCCC1Cn1cncn1)c1ccccc1 (stereo not drawn),108.5%
19,CC(C)CN1C[C@@H]2C(=O)N(C)C3(CCN(C(=O)C(C)C)CC3)[C@@H]2C1.O=C(O)C(F)(F)F,15.99%
20,CC(NC(=O)COc1ccccc1C(=O)O)c1ccc(F)cc1 (stereo not drawn),-21.32%
21,CN(Cc1ccco1)C[C@H]1OC[C@@H]2CCN(Cc3ccncc3)C[C@@H]21.O=C(O)C(F)(F)F.O=C(O)C(F)(F)F.O=C(O)C(F)(F)F,-1.908%
22,CN(CC1COc2ccccc2O1)C(=O)NCCCn1ccnc1 (stereo not drawn),-8.094%
23,CN(c1ncnc2ccccc12)C1CCCN(c2cccnn2)C1 (stereo not drawn),80.98%

row,Compound,Percent Effect
1,CC(=O)N1CC[C@H](c2nc3cc(F)ccc3o2)C1,5.323%
2,CNC(=O)c1nc(CN2CCOC(CCCC(C)C)C2)no1 (stereo not drawn),2.803%
3,O=C1CCCN1CC1CCCCN1C(=O)Nc1cccnc1 (stereo not drawn),2.863%
4,Cc1ccoc1C(=O)NC1CCN(Cc2csc3c(F)cccc23)CC1,2.463%
5,O=C(O)C(F)(F)F.O=C(O)C(F)(F)F.c1cc(CN2CCc3ncnc(C4CCOC4)c3CC2)ccn1 (stereo not drawn),0.007603%
6,CN(C(=O)NCc1ccncc1)C1CCN(c2ccccc2)C1=O (stereo not drawn),-1.353%
7,Cc1cnn(CC2CCCCN2Cc2nccn2CC(F)(F)F)c1 (stereo not drawn),101.7%
8,O=C(NS(=O)(=O)c1ccc(C2CCCCC2)cc1)C1COCCO1 (stereo not drawn),-16.34%
9,O=C(Nc1cc(N2CCOCC2)ncn1)c1cnccn1,-2.836%
10,Fc1cnc(NCC2Cn3nnc(-c4ccccc4)c3CO2)nc1 (stereo not drawn),-26.66%
11,CN(Cc1ccccc1F)C(=O)c1cc(Cl)c[nH]1,92.86%
12,CC(C)c1ccc(O)c(C(=O)NC2CCN(c3ncccn3)CC2)c1,6.653%
13,CCc1noc(CN(Cc2ccc3c(c2)OCO3)C2CCCC2)n1,130.5%
14,COC(CNC(=O)c1cn(C)nn1)c1ccc(C)s1 (stereo not drawn),-8.016%
15,CC(CCN(C)C)NC(=O)N1CCSC(C)(C)C1 (stereo not drawn),-16.4%
16,O=C(C1CC1)N1CC2(CCN(CC3CC3)CC2)c2cc(F)ccc21.O=C(O)C(F)(F)F,-39.82%
17,CC[C@@]1(O)CCN(C(=O)c2ccc(CN3CCCCCC3)cc2)C[C@H]1O,-35.93%
18,CC(C)NC(=O)CN1CCC2(CC1)OCCO2,-0.8474%
19,CCCOCC(=O)N1CCCN(Cc2csc(CC)n2)CC1,2.804%
20,COc1ccc(C(C)NC(=O)Nc2nccs2)cc1OC (stereo not drawn),-9.507%
21,COc1cccc(C(=O)Nc2ccc(OCCC(N)=O)cc2)c1OC,3.494%
22,CC(C)C(=O)Nc1cc(C(C)(C)C)nn1-c1ccccn1,3.907%
